Laboratory results: PubChem BioAssay (NCI)
This is part of a sample that, as a whole, favours compounds with a hit. Of some 83,000 tested, about 20% had one in any assay.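 Negative percent growth values reflect cell death: -40 means 40% of the cells present at the start died, and -100 means all died.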 Calls of active or inactive are those of the source. The calls were made as follows: active = growth percent below 10; inactive = the rest.

What was measured:
Assay in all cases: NCI-60 one-dose screen, 48 h (100 = growth as untreated, 0 = no growth, -100 = all killed)
Conditions in all cases: 10 µM unless noted
SK-MEL-2 melanoma = tested on: SK-MEL-2 melanoma
EKVX NSCLC = tested on: EKVX NSCLC
SN12C renal = tested on: SN12C renal
UO-31 renal = tested on: UO-31 renal
TK-10 renal = tested on: TK-10 renal
ACHN renal = tested on: ACHN renal
CAKI-1 renal = tested on: CAKI-1 renal
A498 renal = tested on: A498 renal
CCRF-CEM leukemia = tested on: CCRF-CEM leukemia
MOLT-4 leukemia = tested on: MOLT-4 leukemia
SR leukemia = tested on: SR leukemia
RPMI-8226 leukemia = tested on: RPMI-8226 leukemia
OVCAR-8 ovarian = tested on: OVCAR-8 ovarian
OVCAR-5 ovarian = tested on: OVCAR-5 ovarian
OVCAR-4 ovarian = tested on: OVCAR-4 ovarian
SK-OV-3 ovarian = tested on: SK-OV-3 ovarian
OVCAR-3 ovarian = tested on: OVCAR-3 ovarian
HS 578T breast = tested on: HS 578T breast
NCI/ADR-RES ovarian = tested on: NCI/ADR-RES ovarian
IGROV1 ovarian = tested on: IGROV1 ovarian

Measured: growth

COc1cc(-c2cc3cc(O)ccc3oc2=O)cc(OC)c1OC
inactive: SK-MEL-2 melanoma 92.7% | EKVX NSCLC 78.7% | SN12C renal 93.6% | UO-31 renal 66.7% | TK-10 renal 104% | ACHN renal 81.8% | CAKI-1 renal 84.6% | A498 renal 100% | CCRF-CEM leukemia 94.5% | MOLT-4 leukemia 94.2% | SR leukemia 84% | RPMI-8226 leukemia 91.7% | OVCAR-8 ovarian 93.8% | OVCAR-5 ovarian 88.8% | OVCAR-4 ovarian 97.3% | SK-OV-3 ovarian 102% | OVCAR-3 ovarian 114% | HS 578T breast 81.6% | NCI/ADR-RES ovarian 91.2%

CC1(n2nnnc2N2CCCN(c3ncccc3N)CC2)CCC1
inactive: SK-MEL-2 melanoma 110% | EKVX NSCLC 97.5% | SN12C renal 95.7% | UO-31 renal 92.4% | TK-10 renal 99% | ACHN renal 99.2% | CAKI-1 renal 90.7% | A498 renal 93.3% | CCRF-CEM leukemia 103% | MOLT-4 leukemia 99.3% | SR leukemia 79.1% | RPMI-8226 leukemia 104% | OVCAR-8 ovarian 102% | OVCAR-5 ovarian 98.7% | OVCAR-4 ovarian 97.2% | IGROV1 ovarian 99.7% | OVCAR-3 ovarian 106% | HS 578T breast 97.5% | NCI/ADR-RES ovarian 103%

O=C1C=Cc2ncccc2C1=O
active: CCRF-CEM leukemia -37.5% | MOLT-4 leukemia 0.968%
inactive: SK-MEL-2 melanoma 114% | EKVX NSCLC 64.7% | SN12C renal 65.2% | UO-31 renal 68.3% | TK-10 renal 111% | ACHN renal 76.1% | CAKI-1 renal 81.2% | A498 renal 125% | SR leukemia 12.2% | RPMI-8226 leukemia 27.6% | OVCAR-8 ovarian 87.8% | OVCAR-5 ovarian 106% | OVCAR-4 ovarian 111% | SK-OV-3 ovarian 83.5% | IGROV1 ovarian 105% | OVCAR-3 ovarian 64.4% | NCI/ADR-RES ovarian 84%

Nc1c2c(nc3ccc(Cl)cc13)CC(c1ccc(O)cc1)CC2=O (stereo unspecified)
inactive: SK-MEL-2 melanoma 61.3% | EKVX NSCLC 29.8% | SN12C renal 58.7% | UO-31 renal 60% | TK-10 renal 81.5% | ACHN renal 49.4% | CAKI-1 renal 48.3% | A498 renal 86.5% | CCRF-CEM leukemia 43.4% | MOLT-4 leukemia 46.9% | SR leukemia 31.8% | RPMI-8226 leukemia 34.9% | OVCAR-8 ovarian 75.5% | OVCAR-5 ovarian 91.9% | OVCAR-4 ovarian 81.3% | SK-OV-3 ovarian 68.7% | OVCAR-3 ovarian 25.3% | HS 578T breast 46.1% | NCI/ADR-RES ovarian 25.1%

COC(=O)[C@]12CC[C@@H](C)[C@H](C)[C@@H]1C1=CC[C@@H]3[C@@]4(C)CC(=O)[C@H](OC(=O)c5ccco5)[C@@]5(C)COC(=C45)C[C@@]3(C)[C@]1(C)CC2
active: SK-MEL-2 melanoma 8.78%
inactive: EKVX NSCLC 35.6% | SN12C renal 36% | UO-31 renal 29.3% | TK-10 renal 38.5% | ACHN renal 25.9% | CAKI-1 renal 28.7% | A498 renal 13.1% | CCRF-CEM leukemia 25.1% | MOLT-4 leukemia 24.4% | SR leukemia 25.8% | RPMI-8226 leukemia 24.4% | OVCAR-8 ovarian 28.5% | OVCAR-5 ovarian 69.2% | OVCAR-4 ovarian 19.6% | SK-OV-3 ovarian 36.1% | OVCAR-3 ovarian 43.5% | HS 578T breast 61.4% | NCI/ADR-RES ovarian 33.3%

N#C/C(=C\c1ccc(-c2ccc(Br)cc2)o1)c1nc(-c2ccco2)cs1
inactive: SK-MEL-2 melanoma 103% | EKVX NSCLC 41.6% | SN12C renal 92.3% | UO-31 renal 74.7% | TK-10 renal 38.7% | ACHN renal 95.8% | CAKI-1 renal 88.8% | A498 renal 101% | CCRF-CEM leukemia 89.9% | MOLT-4 leukemia 94.2% | SR leukemia 95.6% | RPMI-8226 leukemia 61.4% | OVCAR-8 ovarian 99.8% | OVCAR-5 ovarian 63.4% | IGROV1 ovarian 60.9% | OVCAR-3 ovarian 106% | HS 578T breast 100% | NCI/ADR-RES ovarian 99.8%
active: OVCAR-4 ovarian -6.53%

C=C(C)[C@@H]1CC[C@]2(CN)CC[C@]3(C)[C@H](CC[C@@H]4[C@@](C)(CCCN)[C@H](C(=C)C)CC[C@]43C)[C@@H]12
active: SR leukemia -3.93%
inactive: SK-MEL-2 melanoma 107% | EKVX NSCLC 102% | SN12C renal 82.5% | UO-31 renal 63% | TK-10 renal 119% | ACHN renal 99.1% | CAKI-1 renal 75.5% | A498 renal 88.7% | CCRF-CEM leukemia 66.6% | MOLT-4 leukemia 57% | RPMI-8226 leukemia 58.5% | OVCAR-8 ovarian 94.1% | OVCAR-5 ovarian 103% | OVCAR-4 ovarian 102% | IGROV1 ovarian 86.9% | OVCAR-3 ovarian 89.4% | HS 578T breast 89.4% | NCI/ADR-RES ovarian 94.5%

COC1=C(Br)C(=O)C(OC)=C(Br)C1=O
inactive: SK-MEL-2 melanoma 119% | EKVX NSCLC 105% | SN12C renal 95.2% | UO-31 renal 93.3% | TK-10 renal 95.7% | ACHN renal 104% | CAKI-1 renal 98.9% | A498 renal 128% | MOLT-4 leukemia 26.4% | SR leukemia 42.7% | RPMI-8226 leukemia 101% | OVCAR-8 ovarian 105% | OVCAR-5 ovarian 113% | OVCAR-4 ovarian 96.8% | SK-OV-3 ovarian 110% | IGROV1 ovarian 111% | OVCAR-3 ovarian 91% | NCI/ADR-RES ovarian 104%
active: CCRF-CEM leukemia -12.3%

c1ccc(CN2C(c3ccccc3)=Nc3ccccc3C2c2c[nH]c3ccccc23)cc1 (stereo unspecified)
inactive: SK-MEL-2 melanoma 69% | EKVX NSCLC 37.3% | SN12C renal 36.4% | UO-31 renal 24.5% | TK-10 renal 45.8% | ACHN renal 51.4% | CAKI-1 renal 35.9% | A498 renal 63.6% | CCRF-CEM leukemia 32.4% | OVCAR-8 ovarian 44.4% | OVCAR-5 ovarian 60.7% | OVCAR-4 ovarian 27.1% | IGROV1 ovarian 19.3% | OVCAR-3 ovarian 57.6% | HS 578T breast 52.3% | NCI/ADR-RES ovarian 30.2%
active: MOLT-4 leukemia 2.6% | SR leukemia -17.8% | RPMI-8226 leukemia 4.99%

Cc1ccc(Sc2sc(-c3ccccc3)nc2[P+](c2ccccc2)(c2ccccc2)c2ccccc2)cc1
active: SK-MEL-2 melanoma -37.8% | EKVX NSCLC 5.57% | SN12C renal 6% | UO-31 renal -39.1% | ACHN renal 6.46% | CAKI-1 renal -14.2% | A498 renal -43.5% | CCRF-CEM leukemia 7.63% | MOLT-4 leukemia -48.2% | SR leukemia -10.1% | RPMI-8226 leukemia -39.2% | OVCAR-8 ovarian 7.53% | OVCAR-4 ovarian 2.09% | IGROV1 ovarian -0.559% | OVCAR-3 ovarian -9.1% | HS 578T breast -1.87% | NCI/ADR-RES ovarian -7.72%
inactive: TK-10 renal 14.7% | OVCAR-5 ovarian 25.4%

CCN1CCN(C(=O)[C@]23CCC(C)(C)C[C@@H]2C2=CC[C@@H]4[C@@]5(C)C/C(=C/c6ccncc6)C(=O)C(C)(C)[C@@H]5CC[C@@]4(C)[C@]2(C)CC3)CC1
active: SK-MEL-2 melanoma -30.8% | SN12C renal -70.1% | UO-31 renal -92.7% | ACHN renal 3.29% | A498 renal -22.6% | CCRF-CEM leukemia 3.73% | MOLT-4 leukemia -12.2% | SR leukemia -29.1% | RPMI-8226 leukemia -32.1% | OVCAR-8 ovarian 7.29% | OVCAR-5 ovarian -20.4% | OVCAR-4 ovarian 6.7% | IGROV1 ovarian -9.63% | OVCAR-3 ovarian -85.7% | HS 578T breast -23.6% | NCI/ADR-RES ovarian -49.2%
inactive: EKVX NSCLC 15.3% | TK-10 renal 32.3% | CAKI-1 renal 23.2% | SK-OV-3 ovarian 16.2%

COc1ccc2c(c1)C(Br)=C(CCO)C2c1ccccc1 (stereo unspecified)
active: ACHN renal 4.96%
inactive: SK-MEL-2 melanoma 85% | EKVX NSCLC 75.8% | SN12C renal 99.2% | UO-31 renal 62.4% | TK-10 renal 67% | CAKI-1 renal 37% | A498 renal 35.6% | CCRF-CEM leukemia 95.2% | MOLT-4 leukemia 114% | SR leukemia 112% | RPMI-8226 leukemia 40.7% | OVCAR-8 ovarian 86.1% | OVCAR-5 ovarian 78% | OVCAR-4 ovarian 87.3% | IGROV1 ovarian 83.5% | OVCAR-3 ovarian 26% | HS 578T breast 35.7% | NCI/ADR-RES ovarian 65.1%

CN(C)c1ccc(N)c2ccccc12
active: SN12C renal -62.2% | OVCAR-3 ovarian -15.6%
inactive: SK-MEL-2 melanoma 89.6% | EKVX NSCLC 49.2% | UO-31 renal 52.7% | TK-10 renal 128% | ACHN renal 67.2% | CAKI-1 renal 69.4% | A498 renal 183% | CCRF-CEM leukemia 41.8% | MOLT-4 leukemia 40.7% | SR leukemia 55% | RPMI-8226 leukemia 68.8% | OVCAR-8 ovarian 74.6% | OVCAR-5 ovarian 75.4% | OVCAR-4 ovarian 27.7% | SK-OV-3 ovarian 85.2% | IGROV1 ovarian 65.1% | NCI/ADR-RES ovarian 77.2%

Nc1c(C(=O)Nc2c(Cl)cccc2Cl)sc2nc3c(cc12)CCCC3
inactive: SK-MEL-2 melanoma 75.8% | EKVX NSCLC 102% | SN12C renal 69.6% | UO-31 renal 84.3% | TK-10 renal 90.2% | ACHN renal 87.7% | CAKI-1 renal 79.3% | A498 renal 79.7% | CCRF-CEM leukemia 55.1% | MOLT-4 leukemia 46.9% | SR leukemia 12% | RPMI-8226 leukemia 93.4% | OVCAR-8 ovarian 84.9% | OVCAR-5 ovarian 105% | OVCAR-4 ovarian 89.9% | IGROV1 ovarian 79.5% | OVCAR-3 ovarian 64% | HS 578T breast 82.3% | NCI/ADR-RES ovarian 60.8%

C[C@@H]1CCCCCCCCC[C@H](O)C(=O)C[C@@H](SC[C@@H](O)C(=O)O)C(=O)O1
inactive: SK-MEL-2 melanoma 100% | EKVX NSCLC 105% | SN12C renal 93.6% | UO-31 renal 87.2% | TK-10 renal 95.2% | ACHN renal 96.6% | CAKI-1 renal 102% | A498 renal 167% | CCRF-CEM leukemia 59.4% | MOLT-4 leukemia 70.2% | SR leukemia 74.4% | OVCAR-8 ovarian 94.5% | OVCAR-5 ovarian 104% | OVCAR-4 ovarian 110% | SK-OV-3 ovarian 104% | OVCAR-3 ovarian 107% | HS 578T breast 113% | NCI/ADR-RES ovarian 106%
active: RPMI-8226 leukemia -2.38%
